Gal4-VP16 FLuc – inhibits Gal4-VP16 luciferase reporter, ROR gamma counter-screen | Drosophila S2 Gal4-VP16 UAS-luciferase, luminescence, 20 h | Potency, µM (highest dose often 53.6 µM), usual class: inhibitors | hit rate 3.5% among 310,000 | AID 2546;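 also: Gal4-VP16 expression switched on by copper sulfate through the metallothionein promoter; nearly all actives have a fitted effect of over 50% in size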
RORgamma inh – ROR gamma (mouse) transcription inhibition; P51450; Drosophila S2 Gal4-RORgamma UAS-luciferase reporter, 20 h; Potency, µM (series often up to 53.6 µM), actives largely listed as inhibitors; hit rate 5.4% among 310,000; AID 2551; also: nearly all actives have a fitted effect of over 60% in size
Target sequence (P51450 whole entry, looked up, the tested form may be a part): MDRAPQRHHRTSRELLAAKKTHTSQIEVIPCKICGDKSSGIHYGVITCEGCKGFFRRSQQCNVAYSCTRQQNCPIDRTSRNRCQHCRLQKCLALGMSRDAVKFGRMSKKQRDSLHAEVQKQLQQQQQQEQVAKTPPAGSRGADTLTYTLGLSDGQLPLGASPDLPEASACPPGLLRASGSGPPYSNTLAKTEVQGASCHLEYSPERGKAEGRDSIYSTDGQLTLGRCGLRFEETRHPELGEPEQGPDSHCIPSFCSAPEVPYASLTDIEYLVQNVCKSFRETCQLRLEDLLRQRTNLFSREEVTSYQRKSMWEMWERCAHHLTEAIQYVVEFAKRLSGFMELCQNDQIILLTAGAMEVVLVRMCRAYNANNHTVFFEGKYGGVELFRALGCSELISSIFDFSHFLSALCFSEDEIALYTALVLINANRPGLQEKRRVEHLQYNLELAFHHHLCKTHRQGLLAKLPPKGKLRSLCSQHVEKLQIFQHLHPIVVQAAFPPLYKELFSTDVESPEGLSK
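Stably transfected Drosophila Schneider cells are the test system, with ROR gamma fused to Gal4 and luciferase under UAS control; luminescence is read after 20 hr of 700 uM copper sulfate induction at ambient temperature.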
Giardia kill – Giardia lamblia killing. Giardia lamblia trophozoite viability. activity change, % at 7.66 µM, hits read low. hit rate 0.15% among 340,000. AID 540267; in the data active = activity change below about -80%; inconclusive = between about -30% and that limit;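 also: parasites exposed to compound for two days anaerobically before the ATP read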
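Trophozoite viability was measured as ATP-dependent luminescence, read 15-30 min after reagent addition. Before that, parasites at 100 cells/well were exposed to compounds for 48 h, anaerobically, at 37 deg C.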
p53 reactivation – mutant p53 re-activation in reporter cells; AID 504706; H1299 p53-A138V BP100-luciferase reporter, luminescence, 24 h; hit rate 0.063% among 320,000; Potency, µM (top dose mostly 92.2 µM), most hits filed as activators; also: nearly all actives have a fitted effect of over 45% in size
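p53-null H1299 cells stably carrying temperature-sensitive p53-A138V and a BP100-luciferase reporter were pinned with compounds (4-point, 1:5 series) and held 24 hrs at 37 deg C. Luminescence was read 10 min after detection reagent.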
BRCA1 expr act – increases BRCA1 expression; MCF7-BRCA1-FFLuc reporter, luminescence, 48 h; response scale: scaled: vehicle 0%, 10 µM genistein 100%; Potency, µM (titrated, usually from 46.1 µM), hits mostly activators; hit rate 1.1% among 380,000; AID 624202; also: nearly all actives have a fitted effect of over 80% in size
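MCF7-BRCA1-FFLuc, 2000 cells/well; 2 h attach, 37 °C/5% CO2; compound 48 h; luciferase substrate 15 min; luminescence end-point. Norm. to genistein 10 microM max activation and DMSO; concentration-response curves fitted.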
ELG1 DNA repair – inhibitors of ELG1-dependent DNA repair in HEK293T cells; HEK293T ELG1-luciferase reporter, luminescence, 16 h; DNA damage induced by 5-fluorouridine; Potency, µM (top dose mostly 46.1 µM), usual class: inhibitors; hit rate 2.3% among 330,000; AID 504467; also: nearly all actives have a fitted effect of over 55% in size
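5-Fluorouridine DNA damage + compound/DMSO, 2,000 cells/well, 16 h, 37 °C/5% CO2. ONE-Glo, 30 min RT, luminescence. Readout = decrease in reporter signal.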
Hits are given with their value; - = inactive; ? = inconclusive; . = no result shown. Compounds with a hit are over-represented: about 7.6% of the library has one in this group of screens. Unless noted, calls follow the shape of the dose curve; as a rule, active = well fitted curve in the direction sought with a large enough effect; inconclusive = small, poorly fitted or top-dose-only effect, or another doubt; inactive = no such curve, though single readings can be large; an effect the other way counts as inactive or inconclusive.

SMILES | Gal4-VP16 FLuc | RORgamma inh | Giardia kill | p53 reactivation | BRCA1 expr act | ELG1 DNA repair
CC(C)c1ccc(-n2c(-c3ccccc3)c[n+]3c2CCc2ccccc2-3)cc1 | 3.55µM | 4.47µM | - | - | - | 2.31µM
O=[N+]([O-])c1ccc(O)c(-c2nc(-c3ccccc3)c(-c3cccs3)[nH]2)c1 | 11µM | - | - | - | - | ?
COc1cc2nc(CN3CCC(Cc4ccccc4)CC3)[nH]c(=O)c2cc1OC | - | 11µM | - | - | - | -
N/C(=N\OC(=O)c1csnn1)c1ccc(C(F)(F)F)cc1 | - | - | - | - | 11µM | ?
Cc1c2c(nc3ccccc13)CCC(C)C2 (configuration not stated) | - | 11.2µM | - | - | - | -
Cc1ccc(NC(=O)C2=NNC(=O)CC2)cc1F | - | - | - | - | - | ?
COc1cccc(C2CC(c3ccc(Cl)cc3Cl)n3nc(N)nc3N2)c1 (configuration not stated) | - | ? | - | - | - | -
Cc1ccc(OCC(=O)Nc2sc3c(c2C#N)CC(C)(C)NC3(C)C)cc1 | - | - | - | - | - | -
O=[N+]([O-])c1ccc(Cl)cc1C=NNc1ccccn1 | . | . | - | . | - | .
CC(=O)N(C)c1ccc(N=Nc2c(C)[nH]n(-c3ccccc3)c2=O)cc1 | ? | 20µM | - | - | - | -
Cc1ccc(Cn2cccc2/C=C2/C(=N)N3C=CSC3=NC2=O)cc1 | ? | 13µM | - | - | - | -
COc1cc2cnc(-c3ccsc3)c(-c3ccc(F)cc3)c2cc1OC | . | . | - | - | - | ?
O=C(N/N=C/C=C\c1ccco1)c1cccs1 | ? | ? | - | - | 7.08µM | ?
Cc1cc(C)c(C(=O)CSc2nc(C)cc(C)c2C(N)=O)c(C)c1 | - | - | - | - | - | ?
S=C(NCc1ccccn1)Nc1ccc(Br)cc1Cl | ? | 7.1µM | - | - | 11µM | ?
CC(C)(C)C(=O)Nc1nnc(SCc2cccc(F)c2)s1 | - | ? | - | ? | 14µM | ?
CCCCOC(=S)NC(=O)c1sc2ccccc2c1Cl | ? | 5.6µM | - | - | - | -
CCOCC(=O)Nc1nc2ccccc2s1 | ? | ? | - | ? | 7.9µM | ?
Cc1ccn2c(Cc3ccccc3)c(-c3ccc(F)cc3)nc2c1 | . | . | . | . | - | .
Cc1cc(N/N=C/c2ccc(O)cc2O)c2ccccc2n1 | ? | ? | - | . | - | -
CCn1cnc2c1c(=O)n(CC(=O)NCc1ccccc1)c(=O)n2Cc1ccccc1 | - | - | - | - | - | -
Cc1nc2ccccc2n1CC(=O)NCCN1CCOCC1 | - | - | - | - | - | -
O=C(Nc1nnc(-c2ccc(Cl)cc2)o1)Nc1ccccc1F | - | - | - | - | - | -
CC(C)c1ccc(/C=C2\SC(=O)N(CC(=O)NC3CCS(=O)(=O)C3)C2=O)cc1 (configuration not stated) | 7.1µM | ? | - | - | ? | ?
O=C(O)CC1(CC(=O)NCc2ccccn2)CCCCC1 | - | - | - | - | - | -
CCOC(=O)c1cc2c(C)n(-c3ccc(N(C)C)cc3)c(C)c2cc(C(=O)OCC)c1=O | - | - | - | - | - | ?
COC(=O)c1ccccc1-n1c(C)nc(=O)c(-c2ccccc2)c1C | - | - | - | - | - | -
COc1cccc(-c2c(C(=O)N/N=C/c3cccnc3)nnn2-c2nonc2N)c1 | - | - | - | - | - | -
COc1cccc(-c2ccc3ncnc(NCc4cccc(C)c4)c3c2)c1 | . | . | - | - | - | 16µM
O=C(Nc1nc2ccccc2[nH]1)C1CC1 | ? | ? | - | - | - | -

High-throughput results (PubChem)
